Results from PubChem BioAssay AID1159580 (chemical genetic matrix, 2015).
Hit rate of the full screen: of about 5,500 compounds, about 2,000 (36%) were called active. Roughly 18% stayed inconclusive and do not appear here. Cut-off read from the data, not from the text of the source: active = normalized growth mostly below about 0.91 (no sharp cut-off); inconclusive = no clear call, values can overlap the other calls; inactive = mostly above about 0.92. Some of the results follow.

Assay: chemical genetic growth profiling, strain panel (AID 1159580);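 note: tested at 20 µM; growth read once vehicle control cultures reached saturation at 30 °C; 1 = growth at the plate median or of vehicle wells; lower values mean less growth of the strain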
Details: S. cerevisiae deletion strains, growth OD

Measured: normalized growth

NCCCCCCCCCCN
inactive: locus YAL040C, strain CLN3, hits give low values 1.01 | locus YCL061C, strain MRC1 (second series), hits give low values 1.01 | locus YDR150W, strain NUM1, hits give low values 1.01 | locus YDR363W, strain ESC2, hits give low values 1.03 | locus YER002W, strain NOP16, hits give low values 1.01 | locus YNL175C, strain NOP13, hits give low values 1.01 | locus YNL197C, strain WHI3, hits give low values 1 | locus YNL224C, strain SQS1, hits give low values 1 | locus YOR083W, strain WHI5 (second series), hits give low values 1.02 | locus YPL241C, strain CIN2, hits give low values 1.01

C/C(=N/OC(=O)Nc1ccc(Cl)cc1)c1ccc2c(c1)CCO2
active: locus YHR030C, strain SLT2, hits give low values 0.607 | locus YLR113W, strain HOG1, hits give low values 0.755 | locus YPL256C, strain CLN2, hits give low values 0.853
inactive: locus YAR019C, strain CDC15, hits give low values 0.946 | locus YBL105C, strain PKC1, hits give low values 0.95 | locus YBR135W, strain CKS1, hits give low values 0.954 | locus YBR136W, strain MEC1, hits give low values 0.95 | locus YBR160W, strain CDC28, hits give low values 0.943 | locus YDL017W, strain CDC7, hits give low values 0.947 | locus YDL028C, strain MPS1, hits give low values 0.955 | locus YDL101C, strain DUN1, hits give low values 0.948 | locus YDL108W, strain KIN28, hits give low values 0.966 | locus YDL132W, strain cdc53, hits give low values 0.935 | locus YDL214C, strain PRR2, hits give low values 0.868 | locus YDR052C, strain DBF4, hits give low values 0.957 | locus YDR054C, strain cdc34, hits give low values 0.93 | locus YDR226W, strain ADK1, hits give low values 0.949 | locus YDR477W, strain SNF1, hits give low values 0.853 | locus YER123W, strain YCK3, hits give low values 0.858 | locus YER133W, strain GLC7, hits give low values 0.837 | locus YFL009W, strain cdc4, hits give low values 0.949 | locus YFL029C, strain CAK1, hits give low values 0.939 | locus YFR003C, strain YPI1, hits give low values 0.959 | locus YFR019W, strain FAB1, hits give low values 0.93 | locus YFR028C, strain CDC14, hits give low values 0.953 | locus YGR040W, strain KSS1, hits give low values 0.835 | locus YGR052W, strain FMP48, hits give low values 0.908 | locus YGR092W, strain DBF2, hits give low values 0.599 | locus YHR079C, strain IRE1, hits give low values 0.775 | locus YHR082C, strain KSP1, hits give low values 0.838 | locus YHR205W, strain SCH9, hits give low values 0.756 | locus YIL147C, strain SLN1, hits give low values 0.949 | locus YJL095W, strain BCK1, hits give low values 0.69 | locus YJL128C, strain PBS2, hits give low values 0.951 | locus YJL157C, strain FAR1, hits give low values 0.852 | locus YJR016C, strain ILV3, hits give low values 0.938 | locus YJR066W, strain TOR1 (second series), hits give low values 0.745 | locus YJR066W, strain TOR1, hits give low values 0.727 | locus YKL048C, strain ELM1, hits give low values 0.966 | locus YKL067W, strain YNK1, hits give low values 0.891 | locus YKL101W, strain HSL1, hits give low values 0.92 | locus YKL193C, strain SDS22, hits give low values 0.941 | locus YKL203C, strain TOR2, hits give low values 0.85 | locus YLR133W, strain CKI1, hits give low values 0.884 | locus YLR403W, strain SFP1, hits give low values 0.777 | locus YML070W, strain DAK1, hits give low values 0.874 | locus YMR001C, strain CDC5, hits give low values 0.946 | locus YMR205C, strain PFK2 (second series), hits give low values 0.908 | locus YMR277W, strain FCP1, hits give low values 0.949 | locus YNL006W, strain LST8, hits give low values 0.97 | locus YNL020C, strain ARK1, hits give low values 0.873 | locus YNL161W, strain CBK1, hits give low values 0.951 | locus YNL183C, strain NPR1, hits give low values 0.775 | locus YNL207W, strain RIO2, hits give low values 0.936 | locus YNL222W, strain SSU72, hits give low values 0.954 | locus YNL307C, strain MCK1 (second series), hits give low values 0.832 | locus YOL078W, strain AVO1, hits give low values 0.951 | locus YOL136C, strain PFK27, hits give low values 0.864 | locus YOR061W, strain CKA2, hits give low values 0.873 | locus YOR119C, strain RIO1, hits give low values 0.894 | locus YOR231W, strain MKK1, hits give low values 0.808 | locus YOR329C, strain SCD5, hits give low values 0.956 | locus YPL031C, strain PHO85, hits give low values 0.806 | locus YPL153C, strain RAD53, hits give low values 0.846 | locus YPL204W, strain HRR25, hits give low values 0.803 | locus YPL209C, strain IPL1, hits give low values 0.956 | locus YPR025C, strain CCL1, hits give low values 0.955 | locus YPR106W, strain ISR1, hits give low values 0.959 | locus YPR111W, strain DBF20, hits give low values 0.96 | strain NNK1, hits give low values 0.951 | strain TSCII, hits give low values 0.938
